Cruzain inh noDet: inhibitors of Trypanosoma cruzi cruzain without detergent. P25779. purified cruzain, Z-FR-AMC fluorescence, no detergent. Potency, µM, for the others: max response, negative = inhibition, usual class: inhibitors. 2.3% of 200,000 active;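 also: plate controls were enzyme without inhibitor for no effect and buffer without enzyme for full effect; nearly all actives have a fitted effect of over 40% in size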
Target sequence (P25779 123-467 limits assumed): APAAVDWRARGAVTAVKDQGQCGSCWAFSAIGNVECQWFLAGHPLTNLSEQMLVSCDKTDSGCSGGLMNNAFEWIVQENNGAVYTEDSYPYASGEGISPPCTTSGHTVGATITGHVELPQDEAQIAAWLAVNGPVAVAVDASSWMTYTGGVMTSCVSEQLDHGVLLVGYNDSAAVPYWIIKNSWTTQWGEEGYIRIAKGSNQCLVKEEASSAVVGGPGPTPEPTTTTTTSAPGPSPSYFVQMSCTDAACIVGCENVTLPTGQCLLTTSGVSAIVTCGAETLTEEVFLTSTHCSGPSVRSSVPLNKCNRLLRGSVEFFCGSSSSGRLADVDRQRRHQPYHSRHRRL
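Detergent-free condition (0.00005% Triton X-100) in acetate buffer pH 5.5 with DTT. 1.5 nM enzyme and compound were pre-mixed 15 min, then 2 uM Z-FR-AMC substrate added; reaction progress from fluorescence change between first and third reads (60 s).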
Cruzain Triton: inhibitors of Trypanosoma cruzi cruzain with detergent | purified cruzain, Z-FR-AMC fluorescence, 0.01% Triton | P25779 | Potency, µM, for the others: max response, negative = inhibition, usual class: inhibitors | 0.43% of 200,000 active;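 also: plate controls were neutral wells for no effect and buffer without enzyme for full effect; nearly all actives have a fitted effect of over 40% in size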
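Detergent-containing run (0.01% Triton X-100) in acetate buffer pH 5.5 with 5 mM DTT: enzyme at 1.5 nM final, 15 min compound preincubation at room temperature, then 2 uM Z-FR-AMC substrate. Activity taken as 60 s fluorescence increase at 360/450 nm.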
Starred values were filed as active, the others as inactive; ? = inconclusive. Most compounds without a hit are left out; they make up all but 2.5% or so of the library. Calls follow the shape of the dose curve; as a rule, active = well fitted curve in the direction sought with a large enough effect; inconclusive = small, poorly fitted or top-dose-only effect, or another doubt; inactive = no such curve, though single readings can be large; an effect the other way counts as inactive or inconclusive. Potency is read from the fitted curve at half-maximal effect.

SMILES	Cruzain inh noDet	Cruzain Triton
COc1cc(N=c2ssnc2Cl)cc(OC)c1	15.8µM*	-12.0%
COc1ccc(C(=O)NC2(C(F)(F)F)C(=O)NC(C)=C2C#N)cc1 (stereo not given)	-0.6%	-1.2%
Cc1ccc(C)c(N2CCN(c3nc4ccccc4c4nc(CCn5nc(C)cc5C)nn34)CC2)c1	6.6%	0.8%
Fc1ccc(COc2ccc(Cl)cc2/C=N/Nc2nc(N3CCCC3)nc(N3CCCC3)n2)cc1	5.01µM*	-1.7%
CCOC(=O)c1c(-c2ccc(C)cc2)csc1NC(=S)NC(=O)c1ccccc1	25.1µM*	1.1%
c1ccc(-c2nnc(-c3ccccn3)nc2NC2CCCCC2)cc1	13.1%	0.3%
COc1cccc(C2=NS(=O)(=O)N(C)C(C(=O)Nc3ccccc3SC)=C2)c1	12.6µM*	-1.2%
COc1cc(/C=N/Nc2nc(C)cc(C)n2)ccc1OC(=O)c1ccco1	5.7%	-6.5%
COC(=O)N1C(C)=Cc2ccccc2C1C/C(C)=C/C(C)=O (stereo not given)	-1.7%	1.7%
COc1cc(NC(=O)c2ccccc2)ccc1NC(=O)c1cc2ccccc2o1	3.0%	0.7%
Cc1ccc2nc(Cl)c3cc(C(=O)NC4CCCCC4)sc3c2c1	-2.9%	-1.0%
O=c1oc2c(CN3CCOCC3)c(O)ccc2c2c1CCC2	-75.7%	?
N#CCc1c(C#N)c(N)nc(N2CCN(c3ccc(F)cc3)CC2)c1C#N	15.8µM*	-5.7%
O=C(Nc1ccc2nc(SCC(=O)N3CCOCC3)sc2c1)c1ccccc1Cl	-1.2%	-7.1%
COc1ccc(-c2csc(NC(=O)c3cccc(S(=O)(=O)N4CCN(C)CC4)c3)n2)cc1	-5.3%	-3.1%
CC(=O)C1=C(C)NC(SCC(=O)c2ccc(Cl)c(Cl)c2)=C(C#N)C1c1ccco1 (stereo not given)	?	-20.2%
COc1cc(NC(=O)c2cc3nc(-c4ccccc4)cc(-c4ccccc4)n3n2)c(OC)cc1Cl	5.2%	-1.2%
COc1ccc2cc(C#N)c(SCC(=O)NNC(=O)Cc3ccccc3)nc2c1	12.6µM*	4.5%
Cc1ccc(NC(=O)COc2ccc3oc4c(c3c2)CCCC4)cc1C	2.0%	-1.7%
CC(c1ccccc1)N1CCn2c(nc3cc(NC(=O)c4cccs4)ccc32)C1 (stereo not given)	31.6µM*	-4.3%
COc1cccc(OCc2nc3c4cnn(-c5ccccc5)c4ncn3n2)c1	25.1µM*	8.2%
CN(C)S(=O)(=O)c1cccc(C(=O)C2=C3SC=C(c4ccccc4)N3CC2)c1	25.1µM*	-3.7%
CCOc1ccc(S(=O)(=O)N2CCN(c3ccc(Cl)c(Cl)c3)CC2)c2ccccc12	9.7%	2.2%
Cc1csc2nc(COC(=O)CNC(=O)c3ccccc3)cc(=O)n12	2.0%	-7.5%
N#Cc1c(SCc2ccccc2)sc(C(=O)c2ccccc2)c1N	0.8%	-5.2%
SMILES	Cruzain inh noDet	Cruzain Triton
COc1cccc(C(=O)NC(=NCCc2c[nH]c3ccc(OC)cc23)Nc2nc(C)cc(C)n2)c1	-22.7%	-1.5%
COc1ccc(-c2nc3ccccc3n3c(-c4ccc(OC)cc4)c4c(=O)n(C)c(=O)n(C)c4c23)cc1	8.8%	-0.5%
O=C(CCN1CCCCC1)c1csc2ccccc12	2.51µM*	-22.8%
C1=C(c2ccccc2)Nc2nnnn2C1c1cccs1 (stereo not given)	-7.3%	3.5%
CNC(=S)N1N=C(c2ccc(C)cc2)CC1c1ccc(Br)cc1 (stereo not given)	2.51µM*	-1.7%
CCNc1ncc2nc(-c3cn(C)c4ccccc34)c(=O)n(-c3ccccc3)c2n1	-8.6%	1.4%
c1ccc(-c2ccc(N3CCCC4(CCNCC4)C3)cc2)cc1	31.6µM*	-3.3%
Cc1c(Br)c([N+](=O)[O-])nn1CC(=O)Nc1sc2c(c1C(=O)OC(C)C)CCCC2	12.6µM*	1.6%
Cc1cccc(N2CCN(C(=O)CCc3c(C)nc4c(c3C)c(=O)n(C)c(=O)n4C)CC2)c1C	-5.7%	-0.8%
Cc1cccc(C)c1OCC(=O)N=Nc1c(O)[nH]c2ccc(Br)cc12	-22.7%	1.6%
CCCCCCOC(=O)C(C#N)c1nc2ccccc2nc1N1CCCCC1 (stereo not given)	25.1µM*	-2.1%
CS(=O)(=O)N(CC(=O)N/N=C/c1cc([N+](=O)[O-])ccc1Cl)c1ccccc1	-17.4%	-6.9%
Cc1ccc(OCC(=O)Nc2ccc3nc(SCC(=O)N4CCCC4)sc3c2)cc1	-12.7%	-2.2%
Cc1ccc2cc(/C=N/NC(=O)[C@H](C)NC(=O)OC(C)(C)C)c(Cl)nc2c1	2.5%	-1.2%
C[C@@H](C(=O)Nc1ccc2ccccc2c1)[C@@H]1C[C@@]1(C)[C@@H](NS(=O)(=O)c1ccccc1)c1ccccc1	?	-0.8%
COc1ccc(OC)c(C2=NNC(=NCc3ccc4c(c3)OCO4)SC2)c1	12.6µM*	-8.4%
COc1cc(NC(=O)c2cc(Cl)ccc2Cl)ccc1NC(=O)c1cc2ccccc2o1	15.8µM*	-5.1%
COc1ccc2oc(=O)c(C(=O)N3CCN(c4cc(Cl)ccc4Cl)CC3)cc2c1	19.7%	-2.9%
CCOc1ccc2nc(NC(=O)CSc3nc4ccccc4c(=O)n3Cc3ccco3)sc2c1	7.94µM*	1.7%
COc1cccc(C(=O)NCC(=O)OCC(=O)Nc2cc(OC)c([N+](=O)[O-])cc2C)c1	?	22.4µM*
N#Cc1cccc(CS(=O)(=O)c2nc3ccccc3s2)c1	-5.8%	0.4%
O=C(NCc1ccc(Cl)cc1)c1ccc2c(c1)NC(=O)C(CS(=O)(=O)Cc1ccccc1Cl)N2 (stereo not given)	25.1µM*	-2.8%
O=C(CSc1ncccc1C(=O)Oc1ccccc1Cl)Nc1ccccc1Cl	-7.6%	0.4%
O=C(Nc1ccc(CN2CCOCC2)cc1)c1ccc(-c2cc(Cl)ccc2Cl)o1	25.1µM*	-19.1%
O=C1/C(=C/c2cccs2)SC(=S)N1c1ccccc1	?	-1.4%
SMILES	Cruzain inh noDet	Cruzain Triton
Cc1ccc2c(c1)C(Cc1ccccc1F)C(=O)N2 (stereo not given)	3.2%	-3.9%
CC(C)c1ccccc1NC(=O)COC(=O)Cc1ccsc1	-2.3%	-2.7%
Fc1ccccc1-c1nc(-c2ccccc2)no1	10.6%	-5.0%
CC(=O)Cc1nsc(NC(=O)c2ccc(-c3cccc(C(F)(F)F)c3)o2)n1	3.5%	4.0%
COc1ccccc1NC(=O)N(Cc1ccco1)C1CCN(C(C)=O)CC1	-2.9%	2.3%
CCCCOc1ccccc1NC(=O)CC1Nc2ccccc2NC1=O (stereo not given)	25.1µM*	-0.4%
COc1cccc(CNC(=O)CCc2cn(Cc3ccccc3Cl)c3ccccc23)c1	?	0.4%
CCOc1ccc(C(=O)NC(=S)Nc2ccc(NC(=O)CC)cc2)cc1[N+](=O)[O-]	?	-6.1%
Fc1ccc(-n2ncc3c(NCCCc4ccccc4)ncnc32)cc1	?	-1.7%
Cc1cc(NCCCO)n2c(nc3ccccc32)c1C#N	31.6µM*	-15.3%
Cc1cccc(C)c1OCC(=O)NCC1(N(C)C)CCCCC1	-15.3%	-2.2%
COC(=O)c1cc(NC(=O)c2oc(=O)c3ccccc3c2-c2ccccc2)cc(C(=O)OC)c1	-7.0%	-0.8%
